Measured values taken from PubChem BioAssay AID2551 (National Center for Advancing Translational Sciences (NCATS), 2010).
Screen size: about 310,000 compounds; about 17,000 (5.5%) were called active. Entries that show only a call come without a potency. Roughly 11% stayed inconclusive and do not appear here. This is one part of a sample in which actives are shown more often than they occur. A number with no mark means an inactive call. The call rests on the fitted dose curve; in most records, active means well fitted inhibition curve with a large enough effect; inconclusive means small, poorly fitted or top-dose-only effect, or effect the other way; inactive means no such curve, though single readings can be large or run the other way.

biological target: Nuclear receptor ROR-gamma (Mus musculus) (UniProt P51450); experiment: qHTS for inhibitors of ROR gamma transcriptional activity; settings: Drosophila S2 Gal4-RORgamma UAS-luciferase reporter, 20 h; series mostly up to 53.6 µM; further: nearly all actives have a fitted effect of over 60% in size
Sequence (P51450 whole entry, looked up, the tested form may be a part): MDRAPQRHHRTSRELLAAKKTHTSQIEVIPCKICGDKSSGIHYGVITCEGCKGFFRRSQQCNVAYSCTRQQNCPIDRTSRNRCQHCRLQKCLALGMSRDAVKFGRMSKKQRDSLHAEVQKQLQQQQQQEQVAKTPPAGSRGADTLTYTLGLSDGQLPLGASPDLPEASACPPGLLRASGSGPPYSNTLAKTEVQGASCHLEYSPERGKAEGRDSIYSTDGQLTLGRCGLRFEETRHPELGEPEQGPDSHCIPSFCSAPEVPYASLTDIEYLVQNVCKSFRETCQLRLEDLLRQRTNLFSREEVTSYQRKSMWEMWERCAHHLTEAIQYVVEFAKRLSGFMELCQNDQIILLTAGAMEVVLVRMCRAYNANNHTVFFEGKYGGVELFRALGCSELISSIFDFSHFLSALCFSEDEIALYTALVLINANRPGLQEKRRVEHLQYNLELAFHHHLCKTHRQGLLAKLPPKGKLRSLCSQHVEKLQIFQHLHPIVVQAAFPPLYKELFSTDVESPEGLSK
Procedure, shortened: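 Schneider cells (Drosophila), stable Gal4 DBD–ROR gamma + UAS-luc; 1 hr cmpd preincubation; Cu2+ induction 700 uM final; 20 hr ambient; luminescence.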
Potency means the concentration at half of the fitted maximal effect.

Row | Compound | Potency | activity change, negative = inhibition
1 | COCCOC(=O)C1=C(C)N=c2s/c(=C\c3cccs3)c(=O)n2C1c1cccs1 (stereo unspecified) | inactive | –
2 | CCOC(=O)[C@@H]1[C@H]2COc3cc(OC)ccc3[C@H]2N2C(=O)N(c3ccc(F)cc3)C(=O)[C@]12C | inactive | –
3 | CCN(CC(=O)Nc1cccc(S(N)(=O)=O)c1)Cc1nc2ccccc2c(=O)[nH]1 | 2.82 µM (active) | –
4 | O=C(Nc1nnc(C2CC2)s1)c1cc(Cl)sc1Cl | 11.2 µM (active) | –
5 | Cc1c(C)c2c(OCC(=O)NCCCO)cc3c(c2oc1=O)CCC(C)(C)O3 | inactive | –
6 | CCOc1ccc(C(C(=O)NCCOC)N(CCOC)C(=O)CCC(=O)Nc2ccccn2)cc1 (stereo unspecified) | inactive | –
7 | Cc1ccc(-c2nc(CS(=O)(=O)CC(=O)NCc3ccc4c(c3)OCO4)c(C)o2)cc1 | inactive | –
8 | COc1cc2ccccc2cc1C(=O)Nc1nc(C)c(C(C)=O)s1 | inactive | –
9 | CCc1nnc(NC(=O)CSCc2cc(=O)n3cc(C)sc3n2)s1 | inactive | –
10 | CCOCc1nnc(NC(=O)CCS(=O)(=O)Cc2ccccc2)s1 | inactive | –
11 | CN(C(=O)CC1C(=O)NCCN1Cc1ccc(F)cc1Cl)C1CCCCC1 (stereo unspecified) | 11.2 µM (active) | –
12 | O=C1N=C(N2CCCC2)S/C1=C\c1cccc(Br)c1 | inactive | –
13 | O=C(NC(=S)Nc1cc(C(F)(F)F)ccc1N1CCOCC1)c1ccc(-c2cccc(Cl)c2)o1 | 10 µM (active) | –
14 | Cc1cccc(N=C2NC(=O)/C(=C/c3cn(C)c4ccccc34)S2)c1 | 12.6 µM (active) | –
15 | CNC(=S)N/N=C/c1ccc(N2CCOCC2)s1 | 1.26 µM (active) | –
16 | Cc1ccc(Cn2cc(C(=O)NN)c(=O)c3ccc(F)cc32)cc1 | inactive | –
17 | Cc1ccc(NC(=O)OCCNC(=O)c2ccncc2)cc1 | inactive | –
18 | COc1ccccc1CN1CCCC(N2CCN(c3ccc(F)cc3)CC2)C1 (stereo unspecified) | inactive | –
19 | COc1ccc(C(=O)NC(C)c2nccs2)cc1OC1CCN(C(C)C)CC1 (stereo unspecified) | inactive | –
20 | CC(=O)N/N=C(\C)c1ccc(Br)cc1Br | 10 µM (active) | –
21 | O=C(c1cccc(Cl)c1)N1CCN(Cc2ccccc2)CC1 | inactive | –
22 | Cc1cccc2c1cnn2C(=O)CCC(=O)NC1CCCCC1 | inactive | –
23 | O=C(NCc1ccccc1)C(c1ccccc1)N(C(=O)c1csnn1)c1ccc(F)cc1 (stereo unspecified) | inactive | –
24 | CCn1c(SCC(=O)Nc2ccc3c(c2)OCCO3)nnc1C(C)C | inactive | –

Row | Compound | Potency | activity change, negative = inhibition
25 | O=C(O)CCn1c(Cc2ccccc2)nc2ccccc21 | inactive | –
26 | COc1cccc(NC(=O)CN(C)C(=O)c2ccccc2CCc2ccccc2)c1 | inactive | –
27 | CCn1c(C(C)C)n[nH]c1=S | inactive | –
28 | Cc1ccc(C)c(-n2ccnc2SCC(N)=O)c1 | inactive | –
29 | O=C(c1ccccc1F)N1CCN(S(=O)(=O)c2ccc(Br)cc2)CC1 | inactive | –
30 | Cc1ccnc(N2C(=O)c3ccc([N+](=O)[O-])cc3C2=O)c1 | inactive | –
31 | O=C(CCSc1ccccc1)NCCSc1ccccn1 | inactive | –
32 | CC(=O)NN1C(=O)c2ccccc2NC1c1ccccc1 (stereo unspecified) | inactive | –
33 | COc1cccc(NS(=O)(=O)c2ccc3[nH]cc(C(=O)NCCCOC(C)C)c(=O)c3c2)c1 | inactive | –
34 | COc1ccc(C)cc1NC(=O)CN(C)S(=O)(=O)c1ccc2c(c1)n(C)c(=O)c(=O)n2C | inactive | –
35 | Cc1nn(C)c(Cl)c1CN1CCC(Oc2ccc(C(=O)N3CCCC3)cc2)CC1 | inactive | –
36 | Cc1ccc(S(=O)(=O)N(C)C)cc1NC(=O)COC(=O)C1COc2ccccc2O1 (stereo unspecified) | inactive | –
37 | Cc1oc(-c2ccccc2F)nc1CS(=O)CC(=O)NCCN1CCCCC1C (stereo unspecified) | inactive | –
38 | CNC(=S)N/N=C/c1ccc(OCc2ccccc2)c(Br)c1 | 1.26 µM (active) | –
39 | Cc1ccc(C(=O)CCC(=O)N(C)CC(=O)Nc2c(Cl)cccc2Cl)cc1 | inactive | –
40 | C=CCNC(=S)NNC(=O)c1cc(Cl)ccc1OC | inactive | –
41 | CCCn1c(NC(=O)C23CC4CC(CC(O)(C4)C2)C3)nc2ccccc21 | 0.708 µM (active) | –
42 | CC1CCN(C(=O)/C(=C\c2ccccc2F)NC(=O)c2ccccc2)CC1 | inactive | –
43 | COCCCN1C(=O)c2ccc(C(=O)OCC(=O)NCc3ccccc3OC)cc2C1=O | inactive | –
44 | O=C(NCc1ccc2c(c1)OCO2)c1cc(F)c(F)cc1Cl | – | -6.24% [at 1.91 µM]
45 | CC(C)Oc1ccc(CCc2n[nH]c(=S)n2Cc2ccccc2)cc1 | 3.16 µM (active) | –
46 | CCCCNC(=O)C1CCC(=O)N1CCc1ccccc1 (stereo unspecified) | inactive | –
47 | CCOc1ccc(N(CC)S(=O)(=O)c2cccc3nsnc23)cc1 | inactive | –
48 | COc1ccc(OC)c(NC(=O)C2CCCN2S(=O)(=O)c2cccc3nsnc23)c1 (stereo unspecified) | inactive | –

Row | Compound | Potency | activity change, negative = inhibition
49 | COc1ccc(-n2nc3c(N4CCC(C(=O)NCc5ccccc5)CC4)nnc(C)c3c2C)cc1 | inactive | –
50 | CCC(=O)c1ccc(OC(=O)/C=C/c2cc(OC)c(OC)c(OC)c2)cc1 | inactive | –
51 | N#Cc1cccc(-c2nc3cnc(N4CCNCC4)nc3n(C3CC3)c2=O)c1 | 12.6 µM (active) | –
52 | CCc1ccc(NC(=O)CS(=O)CC(=O)N2CCN(c3ccccc3F)CC2)cc1 (stereo unspecified) | inactive | –
53 | CCc1ccccc1NC(=S)N(CCN1CCCCCC1)Cc1ccco1 | 17.8 µM (active) | –
54 | Nc1nnnn1/N=C/c1cccc(Br)c1 | inactive | –
55 | Clc1nc(NC2CCCC2)nc(N2CCOCC2)n1 | inactive | –
56 | COc1ccc(C(=O)O/N=C(\N)Cc2ccc(Cl)cc2Cl)cc1OC | 15.8 µM (active) | –
57 | Cc1ccccc1NC(=O)Cn1cc(C(=O)C2CC2)c2ccccc21 | inactive | –
58 | COc1ccc(/C(C)=N/NC(=O)c2ccc3nc[nH]c3c2)cc1 | inactive | –
59 | COc1cccc(N2CCN(c3ccc4nnc(CCC(=O)N5CCN(C)CC5)n4n3)CC2)c1 | inactive | –
60 | COc1ccc(CNC(=O)Cc2ccc(-c3ccccc3)cc2)cc1OC | inactive | –
61 | O=C1CSc2ccc(S(=O)(=O)NCc3ccccc3)cc2N1 | inactive | –
62 | COc1ccc(C(=O)NC(=S)NC2CCCCC2)cc1 | 2.82 µM (active) | –
63 | C[C@H]1[C@H]2c3nc4ccccc4n3C[C@H]1ON2C1CCCCC1 | 11.2 µM (active) | –
64 | COc1ccc(-c2nn(-c3ccccc3)cc2/C=N/Nc2ccccn2)cc1OC | 7.08 µM (active) | –
65 | O=C(NCc1ccccn1)[C@]1(C(F)(F)F)C[C@H](CCc2ccccc2)CCCO1 | inactive | –
66 | COc1ccc(-c2c(C#Cc3ccccc3)c3ccccc3n2C)cc1 | inactive | –
67 | COc1ccc(NC(=O)C2CCC(CNC(=O)[C@@H]3Cc4ccccc4CN3)CC2)cc1 (stereo partly specified) | inactive | –
68 | CCn1cc(CN2CCN(CC(C)(C)C)C(CCO)C2)c2ccccc21 (stereo unspecified) | inactive | –
69 | Nc1nc(-c2ccccc2)cc(-c2ccccc2)n1 | inactive | –
70 | CC(=O)OCC(=O)[C@@]1(O)CCC2C3CCC4=CC(=O)CC[C@@]4(C)[C@]3(F)C(O)C[C@]21C (stereo partly specified) | inactive | –
71 | Cc1nnsc1C(=O)N/N=C/c1cccc(C(F)(F)F)c1 | inactive | –
72 | COc1ccc(S(=O)(=O)N(C)CC(=O)N2CCCC2)cc1 | – | -15.8% [at 1.91 µM]

Row | Compound | Potency | activity change, negative = inhibition
73 | C=CCN1CCN(C(=O)CCCc2ccccc2)CC1 | 5.62 µM (active) | –
74 | O=C(c1ccc(Cl)cc1)N1N=C(c2ccccn2)CC1(O)C(F)(F)F (stereo unspecified) | 1.41 µM (active) | –
75 | Cc1cccc(NC(=S)NC(=O)c2ccc(Br)o2)c1 | 2.82 µM (active) | –
76 | CCOC(=O)c1sc(=NC(=O)c2ccc(Br)cc2)n(C)c1C | inactive | –
77 | CCc1ccc(NC(=O)CN2C(=O)COc3ccc(S(=O)(=O)N4CCCC4)cc32)cc1 | inactive | –
78 | Cc1ccn(CC(=O)N2N=C(C(F)F)CC2(O)C(F)F)n1 (stereo unspecified) | inactive | –
79 | COc1ccc([N+](=O)[O-])cc1NCC(=O)c1ccc(C)cc1 | inactive | –
80 | C/C(=N/NC(=O)c1ccc(Br)o1)c1ccc(C)o1 | inactive | –
81 | Cc1ccc(NC(=O)CSc2nnc(CNC(=O)c3ccccc3F)o2)cc1Cl | inactive | –
82 | CCCc1nn(C)c2c(=O)[nH]c(-c3cc(S(N)(=O)=O)ccc3OCC)nc12 | inactive | –
83 | Cc1cc(=O)oc2c(C)c(OCC(=O)NCCc3ccc(S(N)(=O)=O)cc3)ccc12 | inactive | –
84 | COc1ccccc1N(CC(=O)NC1CCCC1)C(=O)C1(C)CC(=O)N=C2C=CC(C)=CN21 (stereo unspecified) | inactive | –
85 | COc1ccc(CCNC(=O)c2c(C)nn(-c3ccccc3)c2Cl)cc1 | inactive | –
86 | Cn1c(=O)n(C)c2cc(C(=O)Nc3ccc(Br)cc3)ccc21 | inactive | –
87 | C/C(=N\NC(=O)C(N)=O)c1ccc2c(c1)OCCO2 | inactive | –
88 | COc1ccc(-c2nc(CS(=O)CC(=O)NCc3cccnc3)c(C)o2)cc1OC (stereo unspecified) | 11.2 µM (active) | –
89 | COc1cc(OC)c(NC(=O)C2CCCN2C(=O)OCc2ccccc2)cc1Cl (stereo unspecified) | inactive | –
90 | COc1ccccc1Oc1nc(-c2cccnc2)nc2ccccc12 | inactive | –
91 | CCOC(=O)CNC(=O)CSc1nnc(-c2cccc(OC)c2)n1CC | inactive | –
92 | CCc1ccc(NC(=O)CN2CCC(C(=O)c3ccc(OC)cc3)CC2)cc1 | inactive | –
93 | Cc1ccc(NC(=O)CSc2cccc3cccnc23)c(C)c1 | 10 µM (active) | –
94 | C=CCc1cccc(/C=N/NC(=O)COc2ccc(-n3cnnn3)cc2)c1O | 8.91 µM (active) | –
95 | CCCc1cc(-c2n[nH]c(=S)n2CC)c2ccccc2n1 | 11.2 µM (active) | –
96 | Cc1cc(C)c(C#N)c(SCC(=O)Nc2ccccc2)n1 | inactive | –

Row | Compound | Potency | activity change, negative = inhibition
97 | O=C(NCc1cccc(CNC(=O)Nc2cccc(O)c2)c1)Nc1cccc(O)c1 | inactive | –
98 | COc1ccc(CNC(=O)c2ccc3oc(C(C)C)nc3c2)cc1 | inactive | –
99 | CCOC(=O)C1=C(NC(=S)NC(=O)c2ccccc2)c2ccccc2CC1(C)C | 4.47 µM (active) | –
100 | CC(=O)Oc1ccc(N(C(C)=O)S(=O)(=O)c2ccc3ccccc3c2)cc1Br | inactive | –
101 | CCc1c(C)nc(SCC(=O)NC2CCCC2)[nH]c1=O | inactive | –
102 | Cc1ccn2c(=O)c(C(=O)NCCC3=CCCCC3)c(O)nc2c1 | inactive | –
103 | CC(=O)C1(C)N(O)C(C)(C)C(c2cccs2)=[N+]1[O-] (stereo unspecified) | 4.47 µM (active) | –
104 | CC(=O)c1cc(CN2CCC(C(=O)Nc3cccc(-c4cscn4)c3)CC2)cs1 | inactive | –
105 | CC(C)CC(=O)Nc1nnc(S(=O)(=O)N(C)c2ccc(Cl)cc2)s1 | inactive | –
106 | Cn1cc(C(=O)c2ccc(Cl)cc2Cl)cc1C(=O)NN | inactive | –
107 | COc1cccc(CNC(=O)c2n[nH]c3ccccc23)c1 | inactive | –
108 | Cc1ccc(CNC(=O)CCS(=O)(=O)c2ccc3c(c2)CC(C)N3C(=O)C2CC2)o1 (stereo unspecified) | inactive | –
109 | COCCNc1ccc(-c2n[nH]c(=O)c3ccccc23)cc1[N+](=O)[O-] | inactive | –
110 | CCn1c(C(C)NC(=O)c2ccc(C)cc2)n[nH]c1=S (stereo unspecified) | inactive | –
111 | COc1ccc(-c2nnc3ccc(SCc4ccccc4)nn23)cc1 | inactive | –
112 | O=C(NC(=S)N1CCc2ccccc21)c1ccco1 | 1.41 µM (active) | –
113 | CCCn1c(=O)c(C(=O)Nc2cc(C)ccn2)c(O)c2ccccc21 | inactive | –
114 | Cc1cc2c(=O)n(CC(=O)NCC(=O)Nc3ccc(C(C)C)cc3)cnc2s1 | inactive | –
115 | COc1ccc(Cl)cc1C(=O)NNC(=O)c1nc2nc(C)cc(C)n2n1 | inactive | –
116 | COC(=O)c1cc(Cl)c(NC(=O)c2ccco2)cc1OC | inactive | –
